Where “and” joins values, the source holds several entries; their conditions need not be identical. Equal values may be shown once. Calls of active or inactive are those of the source. Unless noted, the call rests on the fitted dose curve.
How the values were obtained:
[1] = target: Estrogen receptor (Homo sapiens) (UniProt P03372); test: qHTS assay for small molecule antagonists of estrogen receptor alpha signaling (AID 588513; active means well fitted curve in the direction sought with a large enough effect in the signal ratio, with a control signal flat, not every such curve was filed as active; inconclusive means small, poorly fitted or top-dose-only effect, or effect the other way, or a change in a side signal; inactive means no such curve, though single readings can be large or run the other way; the % refers to the signal ratio; further: potency means the concentration at half of the fitted maximal effect); conditions: ER-alpha-UAS-bla HEK293, beta-lactamase ratio, antagonist mode; series mostly up to 76.9 µM
Estrogen receptor (Homo sapiens), sequence (P03372 whole entry, looked up): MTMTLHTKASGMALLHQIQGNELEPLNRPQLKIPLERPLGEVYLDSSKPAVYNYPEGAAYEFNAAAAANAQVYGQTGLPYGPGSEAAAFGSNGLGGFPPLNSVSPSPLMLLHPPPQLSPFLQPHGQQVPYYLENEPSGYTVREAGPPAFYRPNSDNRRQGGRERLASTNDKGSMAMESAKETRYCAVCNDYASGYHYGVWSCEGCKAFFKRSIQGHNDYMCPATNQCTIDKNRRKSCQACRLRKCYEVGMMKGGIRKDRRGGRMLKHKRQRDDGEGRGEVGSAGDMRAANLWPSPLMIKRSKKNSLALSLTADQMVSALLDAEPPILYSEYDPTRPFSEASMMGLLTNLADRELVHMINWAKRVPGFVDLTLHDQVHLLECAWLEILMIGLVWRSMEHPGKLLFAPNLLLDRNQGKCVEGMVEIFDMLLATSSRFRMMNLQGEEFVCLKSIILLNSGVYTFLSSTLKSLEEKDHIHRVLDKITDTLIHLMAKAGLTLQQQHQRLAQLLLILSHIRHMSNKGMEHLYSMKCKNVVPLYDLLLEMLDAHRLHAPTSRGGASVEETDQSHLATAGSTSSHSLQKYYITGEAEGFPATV
Procedure, shortened: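 ER-alpha-UAS-bla GripTite HEK 293 cells in 2% charcoal/dextran-treated FBS medium; compounds titrated (1:2, duplicate), then stimulated with 0.5 nM 17-beta-estradiol for 18 h at 37C. CCF4 beta-lactamase fluorescence; Hill-fit IC50 and efficacy.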

[2] = target: Bile acid receptor (Homo sapiens) (UniProt Q96RI1); test: qHTS assay for small molecule antagonists of farnesoid X receptor signaling (AID 588526); conditions: HEK293T FXR-UAS-bla, beta-lactamase ratio, antagonist mode; series mostly up to 76.7 µM; further: on the % scale 0 is the no-effect control and ±100 the full control effect
Procedure, shortened: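 Concentration-response titrations were fitted to the Hill equation for half-maximal inhibition and maximal response, with data normalised to 50 uM chenodeoxycholic acid and DMSO control wells. Cells: FXR-UAS-bla HEK293T, dialyzed FBS.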

[3] = target: Peroxisome proliferator-activated receptor gamma (Homo sapiens) (UniProt P37231); test: qHTS assay for small molecule agonists of peroxisome proliferator-activated receptor gamma signaling (AID 588536; active means well fitted curve in the direction sought with a large enough effect in the signal ratio, with a control signal flat, not every such curve was filed as active; inconclusive means small, poorly fitted or top-dose-only effect, or effect the other way, or a change in a side signal; inactive means no such curve, though single readings can be large or run the other way; the % refers to the signal ratio;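 further: 0% = DMSO basal wells and 100% = rosiglitazone at 2 µM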); conditions: HEK293 PPARg-UAS-bla, beta-lactamase ratio, 16 h, percent of rosiglitazone response, DMSO as zero; series mostly up to 76.7 µM
Peroxisome proliferator-activated receptor gamma (Homo sapiens), sequence (P37231 whole entry, looked up): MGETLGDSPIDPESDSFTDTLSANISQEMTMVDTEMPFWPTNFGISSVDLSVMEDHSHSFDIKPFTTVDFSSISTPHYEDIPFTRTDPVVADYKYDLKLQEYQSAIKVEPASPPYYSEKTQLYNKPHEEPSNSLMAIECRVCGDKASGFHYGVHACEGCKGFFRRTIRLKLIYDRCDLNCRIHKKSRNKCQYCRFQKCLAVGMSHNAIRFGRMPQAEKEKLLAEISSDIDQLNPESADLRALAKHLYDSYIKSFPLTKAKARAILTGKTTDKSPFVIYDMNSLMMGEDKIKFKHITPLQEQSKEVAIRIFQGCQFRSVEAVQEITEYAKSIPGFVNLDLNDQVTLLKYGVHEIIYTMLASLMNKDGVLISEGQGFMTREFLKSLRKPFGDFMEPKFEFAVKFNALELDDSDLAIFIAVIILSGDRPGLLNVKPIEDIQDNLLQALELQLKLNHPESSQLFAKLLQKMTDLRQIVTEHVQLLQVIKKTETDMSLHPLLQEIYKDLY
Procedure, shortened: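 Ratiometric blue/green fluorescence (405 nm excitation; 460 and 530 nm emission) from CCF4-loaded HEK293 reporter cells serves as signal. Exposure to test compounds lasts 16 h at 37 C in medium containing 1% charcoal/dextran-treated serum.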

[4] = target: Vitamin D3 receptor (Homo sapiens) (UniProt P11473); test: qHTS assay for small molecule antagonists of vitamin D receptor signaling (AID 588541); conditions: HEK293T VDR-UAS-bla, beta-lactamase ratio, antagonist mode; series mostly up to 76.7 µM;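 further: receptor activated by calcitriol during compound treatment; on the % scale 0 is the no-effect control and ±100 the full control effect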
Vitamin D3 receptor (Homo sapiens), sequence (P11473 whole entry, looked up): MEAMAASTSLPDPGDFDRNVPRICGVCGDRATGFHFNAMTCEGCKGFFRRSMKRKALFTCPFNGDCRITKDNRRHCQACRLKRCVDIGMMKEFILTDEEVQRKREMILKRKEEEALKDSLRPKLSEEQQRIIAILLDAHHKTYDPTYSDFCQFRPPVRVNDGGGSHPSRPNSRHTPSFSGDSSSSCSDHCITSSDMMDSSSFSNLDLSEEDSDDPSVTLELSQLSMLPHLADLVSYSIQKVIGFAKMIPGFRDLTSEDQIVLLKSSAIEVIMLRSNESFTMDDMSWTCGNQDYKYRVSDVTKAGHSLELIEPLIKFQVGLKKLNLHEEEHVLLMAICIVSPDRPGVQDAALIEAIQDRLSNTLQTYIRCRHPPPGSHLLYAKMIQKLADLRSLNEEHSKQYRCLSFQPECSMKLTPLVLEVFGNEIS
Procedure, shortened: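 VDR-UAS-bla HEK293T cells (2000/well, 2% charcoal-stripped FBS) were treated with titrated compounds plus 1-alpha,25-dihydroxyvitamin D3 (50 nM or 3 nM final) for 16 h at 37 C. CCF4 beta-lactamase fluorescence was read; Hill fits gave IC50.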

[5] = target: Vitamin D3 receptor (Homo sapiens) (UniProt P11473); test: qHTS assay for small molecule agonists of vitamin D receptor signaling (AID 588543); conditions: HEK293T VDR-UAS-bla, beta-lactamase ratio, 16 h; series mostly up to 76.8 µM;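 further: 0% = DMSO basal and 100% = reference agonist control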
Procedure, shortened: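 VDR-UAS-bla HEK293T cells, 2000/well, 2% charcoal-stripped FBS; compound titration 16 h at 37 C; CCF4 beta-lactamase ratio read. Normalized to 50 nM 1-alpha,25-dihydroxyvitamin D3 (100%) and DMSO; Hill fit gives EC50, efficacy.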

[6] = target: Thyroid hormone receptor beta (Homo sapiens) (UniProt P10828); test: qHTS assay for small molecule agonists of thyroid hormone receptor beta signaling (AID 588545); conditions: TR-UAS-bla GripTite HEK 293, beta-lactamase ratio, agonist mode, 18 h, percent of T3 response, DMSO as zero; series mostly up to 76.7 µM
Thyroid hormone receptor beta (Homo sapiens), sequence (P10828 whole entry, looked up): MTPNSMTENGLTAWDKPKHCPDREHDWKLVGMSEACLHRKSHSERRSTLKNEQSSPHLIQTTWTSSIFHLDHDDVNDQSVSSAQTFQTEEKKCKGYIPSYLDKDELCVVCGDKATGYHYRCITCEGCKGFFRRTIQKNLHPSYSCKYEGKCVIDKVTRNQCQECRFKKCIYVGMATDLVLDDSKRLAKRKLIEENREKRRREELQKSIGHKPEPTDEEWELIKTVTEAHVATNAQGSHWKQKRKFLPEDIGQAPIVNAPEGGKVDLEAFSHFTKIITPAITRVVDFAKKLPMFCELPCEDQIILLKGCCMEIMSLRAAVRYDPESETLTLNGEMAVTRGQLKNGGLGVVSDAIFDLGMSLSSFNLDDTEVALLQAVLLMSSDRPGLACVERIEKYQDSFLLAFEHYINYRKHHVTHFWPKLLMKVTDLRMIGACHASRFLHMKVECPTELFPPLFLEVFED
Procedure, shortened: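 HEK 293 TR-UAS-bla; agonist mode; 18 hrs, 37 C; CCF4, ex 405/em 460 and 530 nm; norm. T3 10 nM = 100%, DMSO = 0%; Hill fit → EC50, efficacy.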

[7] = qHTS assay for small molecule antagonists of retinoid X receptor alpha signaling (AID 588546; active means well fitted inhibition curve with a large enough effect in the signal ratio, with a control signal flat, not every such curve was filed as active; inconclusive means small, poorly fitted or top-dose-only effect, or effect the other way, or a change in a side signal; inactive means no such curve, though single readings can be large or run the other way; the % refers to the signal ratio;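 further: cells stimulated with 9-cis-retinoic acid as agonist; on the % scale 0 is the no-effect control and ±100 the full control effect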); conditions: HEK293T RXRa-UAS-bla, beta-lactamase ratio, antagonist mode; measured here: W530 green channel, cytotoxicity proxy
Procedure, shortened: (§1)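 Beta-lactamase reporter inhibition, read as CCF4 fluorescence ratio (ex 405, em 460/530 nm) after 2 h at RT. HEK293T UAS-bla cells, 2500/well, were stimulated with 9-cis-RA at 500 or 100 nM final alongside test compound for 18 h at 37 C.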

[8] = target: Retinoic acid receptor RXR-alpha (Homo sapiens) (UniProt P19793); test: as above; conditions: HEK293T RXRa-UAS-bla, beta-lactamase ratio, antagonist mode
Retinoic acid receptor RXR-alpha (Homo sapiens), sequence (P19793 whole entry, looked up): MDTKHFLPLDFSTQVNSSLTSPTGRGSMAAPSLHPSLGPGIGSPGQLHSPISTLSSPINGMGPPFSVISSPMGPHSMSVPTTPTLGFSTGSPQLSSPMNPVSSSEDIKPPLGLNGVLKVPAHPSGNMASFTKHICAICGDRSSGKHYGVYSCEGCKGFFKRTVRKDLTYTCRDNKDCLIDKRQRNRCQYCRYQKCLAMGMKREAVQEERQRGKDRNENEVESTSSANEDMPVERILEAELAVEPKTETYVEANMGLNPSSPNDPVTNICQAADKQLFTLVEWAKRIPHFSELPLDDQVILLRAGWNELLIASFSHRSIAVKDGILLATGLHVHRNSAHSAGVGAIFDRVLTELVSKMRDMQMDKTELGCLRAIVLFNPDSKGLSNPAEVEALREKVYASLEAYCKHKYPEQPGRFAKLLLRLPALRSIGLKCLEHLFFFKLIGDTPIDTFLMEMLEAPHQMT
Procedure, shortened: as §1

[9] = target: Thyroid hormone receptor beta (Homo sapiens) (UniProt P10828); test: qHTS assay for small molecule antagonists of thyroid hormone receptor beta signaling (AID 588547; active means well fitted inhibition curve with a large enough effect in the signal ratio, with a control signal flat, not every such curve was filed as active; inconclusive means small, poorly fitted or top-dose-only effect, or effect the other way, or a change in a side signal; the % refers to the signal ratio;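 further: cells stimulated with 0.4 nM T3 agonist during compound exposure; on the % scale 0 is the no-effect control and ±100 the full control effect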); conditions: TR-UAS-bla HEK293, beta-lactamase ratio, antagonist mode, 18 h
Procedure, shortened: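 TR-UAS-bla GripTite HEK293 cells in 2% charcoal/dextran FBS medium were preincubated 4 h at 37 C, given compound (0.59 nM to 92 uM) plus 0.4 nM T3 (final) for 18 h, then CCF4 for 2 h at RT; Hill fit gave IC50.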

[10] = target: DNA dC->dU-editing enzyme APOBEC-3G (Homo sapiens) (UniProt Q9HC16); test: qHTS for inhibitors of Vif-A3G interactions: Validation (AID 588379; active means well fitted inhibition curve with a large enough effect; inconclusive means small, poorly fitted or top-dose-only effect; further: 0% is about no effect); conditions: Vif-A3G protein interaction assay; series mostly up to 46.1 µM
DNA dC->dU-editing enzyme APOBEC-3G (Homo sapiens), sequence (Q9HC16 whole entry, looked up): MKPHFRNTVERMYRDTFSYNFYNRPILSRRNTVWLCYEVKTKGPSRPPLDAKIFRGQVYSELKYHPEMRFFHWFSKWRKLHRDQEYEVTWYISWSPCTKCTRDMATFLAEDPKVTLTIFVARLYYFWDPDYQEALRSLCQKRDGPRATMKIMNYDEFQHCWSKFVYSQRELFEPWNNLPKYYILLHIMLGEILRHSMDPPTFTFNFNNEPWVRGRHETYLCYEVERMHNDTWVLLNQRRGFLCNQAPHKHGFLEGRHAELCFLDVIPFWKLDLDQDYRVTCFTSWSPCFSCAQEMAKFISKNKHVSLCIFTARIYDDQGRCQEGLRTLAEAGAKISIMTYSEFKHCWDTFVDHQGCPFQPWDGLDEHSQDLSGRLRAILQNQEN
Procedure, shortened: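 HeLa cells stably expressing Vif and A3G-eYFP, 700 cells/well, incubated overnight at 37 deg C, then exposed to compound overnight at 37 deg C. Inhibition of Vif-mediated degradation read as increased yellow fluorescence (Ex 488/Em 500-530) by laser-scanning cytometry.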

[11] = target: Glucocorticoid receptor (Homo sapiens) (UniProt P04150); test: qHTS assay for small molecule agonists of glucocorticoid receptor signaling (AID 588532; active means well fitted curve in the direction sought with a large enough effect in the signal ratio, with a control signal flat; inconclusive means small, poorly fitted or top-dose-only effect, or a change in a side signal; inactive means no such curve, though single readings can be large or run the other way; the % refers to the signal ratio;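 further: 100% = dexamethasone at 0.1 µM and 0% = DMSO only wells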); conditions: HeLa MMTV-bla, beta-lactamase ratio, agonist, 18 h; stronger effect = higher value; percent of dexamethasone control, DMSO zero
Glucocorticoid receptor (Homo sapiens), sequence (P04150 whole entry, looked up): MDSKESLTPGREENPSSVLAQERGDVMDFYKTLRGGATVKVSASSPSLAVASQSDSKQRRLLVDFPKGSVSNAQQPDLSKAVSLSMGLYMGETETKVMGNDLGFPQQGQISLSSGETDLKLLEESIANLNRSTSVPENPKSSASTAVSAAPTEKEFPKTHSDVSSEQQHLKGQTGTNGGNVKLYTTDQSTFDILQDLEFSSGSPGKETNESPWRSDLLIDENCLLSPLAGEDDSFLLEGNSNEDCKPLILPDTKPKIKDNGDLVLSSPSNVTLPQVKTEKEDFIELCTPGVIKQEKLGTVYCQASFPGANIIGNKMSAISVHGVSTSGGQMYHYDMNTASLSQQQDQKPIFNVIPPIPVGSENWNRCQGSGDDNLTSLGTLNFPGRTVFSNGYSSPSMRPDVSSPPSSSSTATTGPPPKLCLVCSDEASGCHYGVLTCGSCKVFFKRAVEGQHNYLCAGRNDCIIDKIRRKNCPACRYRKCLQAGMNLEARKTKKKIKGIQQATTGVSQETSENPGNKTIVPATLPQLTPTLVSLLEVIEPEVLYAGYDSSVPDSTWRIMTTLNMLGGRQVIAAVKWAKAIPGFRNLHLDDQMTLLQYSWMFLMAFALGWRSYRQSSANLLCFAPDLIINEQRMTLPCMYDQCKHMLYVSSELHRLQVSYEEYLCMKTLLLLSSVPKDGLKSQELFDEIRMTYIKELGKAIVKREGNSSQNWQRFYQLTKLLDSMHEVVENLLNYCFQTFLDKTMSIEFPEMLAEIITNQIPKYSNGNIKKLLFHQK
Procedure, shortened: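 Titration series, up to 92 uM, applied to GRE-bla HeLa cells for 18 h at 37 C. Detection by CCF4 FRET substrate after 2 h at RT.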

[12] = qHTS assay for small molecule antagonists of peroxisome proliferator-activated receptor delta signaling (AID 588535; active means well fitted inhibition curve with a large enough effect in the signal ratio, with a control signal flat, not every such curve was filed as active; inconclusive means small, poorly fitted or top-dose-only effect, or effect the other way, or a change in a side signal; inactive means no such curve, though single readings can be large or run the other way; the % refers to the signal ratio;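 on max response: cells co-treated with a PPAR-delta agonist as stimulator during compound exposure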); conditions: HEK293T PPARd-UAS-bla, beta-lactamase FRET ratio, 18 h; 460 nm channel
Procedure, shortened: (§2)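 Reporter: UAS-bla under PPAR-delta response element, HEK293T host. Medium: 2% charcoal/dextran FBS. Dosing: titration, 18 hrs, 37 C. Detection: CCF4, 2 hrs RT, 405 ex/460 and 530 em.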

[13] = target: Peroxisome proliferator-activated receptor delta (Homo sapiens) (UniProt Q03181); test: as above; conditions: HEK293T PPARd-UAS-bla, beta-lactamase FRET ratio, 18 h; series mostly up to 76.7 µM
Procedure, shortened: as §2

[14] = qHTS assay for small molecule agonists of retinoid X receptor alpha signaling (AID 588544); conditions: HEK293T RXRa-UAS-bla, beta-lactamase reporter, 18 h; 530 nm emission;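 on activation: 0% = DMSO basal wells and 100% = reference agonist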
[15] = target: Retinoic acid receptor RXR-alpha (Homo sapiens) (UniProt P19793); test: as above; conditions: HEK293T RXRa-UAS-bla, beta-lactamase reporter, 18 h; series mostly up to 76.7 µM
[16] = target: Voltage-gated inwardly rectifying potassium channel KCNH2 (Homo sapiens) (UniProt Q12809); test: qHTS Assay for Small Molecule Inhibitors of the Human hERG Channel Activity (AID 588834; active means well fitted inhibition curve with a large enough effect; inconclusive means small, poorly fitted or top-dose-only effect;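 further: top concentration of the series differs between compounds; on the % scale 0 is the no-effect control and ±100 the full control effect; lower thallium flux fluorescence means stronger hERG block; nearly all actives have a fitted effect of over 50% in size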); conditions: U2OS BacMam hERG, FluxOR thallium flux fluorescence; series mostly up to 46.1 µM
Voltage-gated inwardly rectifying potassium channel KCNH2 (Homo sapiens), sequence (Q12809 whole entry, looked up): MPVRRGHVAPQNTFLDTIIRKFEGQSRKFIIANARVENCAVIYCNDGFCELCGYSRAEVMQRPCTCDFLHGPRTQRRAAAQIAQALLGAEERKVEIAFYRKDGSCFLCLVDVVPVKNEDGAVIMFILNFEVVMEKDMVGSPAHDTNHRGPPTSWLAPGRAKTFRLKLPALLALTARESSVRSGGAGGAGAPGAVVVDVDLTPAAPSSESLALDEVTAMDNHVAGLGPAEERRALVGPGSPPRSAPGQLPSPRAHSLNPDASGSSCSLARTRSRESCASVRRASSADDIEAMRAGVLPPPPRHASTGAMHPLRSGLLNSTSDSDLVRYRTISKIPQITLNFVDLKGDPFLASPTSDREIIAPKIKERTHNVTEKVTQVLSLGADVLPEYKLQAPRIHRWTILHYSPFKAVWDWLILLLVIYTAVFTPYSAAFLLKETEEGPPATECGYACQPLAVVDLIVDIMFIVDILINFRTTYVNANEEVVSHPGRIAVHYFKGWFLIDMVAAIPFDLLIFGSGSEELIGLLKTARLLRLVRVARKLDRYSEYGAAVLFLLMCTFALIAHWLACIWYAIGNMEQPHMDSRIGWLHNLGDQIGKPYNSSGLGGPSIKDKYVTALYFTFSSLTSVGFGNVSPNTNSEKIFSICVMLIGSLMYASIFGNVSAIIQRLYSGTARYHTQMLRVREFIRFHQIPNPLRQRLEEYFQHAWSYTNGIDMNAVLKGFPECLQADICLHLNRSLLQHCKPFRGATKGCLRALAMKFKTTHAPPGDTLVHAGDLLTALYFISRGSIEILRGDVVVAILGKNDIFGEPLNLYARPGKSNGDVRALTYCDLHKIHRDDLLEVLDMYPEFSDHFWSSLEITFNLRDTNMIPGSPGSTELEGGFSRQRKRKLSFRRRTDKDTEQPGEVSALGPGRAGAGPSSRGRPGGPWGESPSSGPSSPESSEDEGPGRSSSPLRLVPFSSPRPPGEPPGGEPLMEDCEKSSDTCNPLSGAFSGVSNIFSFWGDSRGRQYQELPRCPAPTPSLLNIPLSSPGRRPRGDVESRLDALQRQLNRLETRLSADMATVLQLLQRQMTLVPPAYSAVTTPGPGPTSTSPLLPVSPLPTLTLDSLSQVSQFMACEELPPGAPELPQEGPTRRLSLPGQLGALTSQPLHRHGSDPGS
Procedure, shortened: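 U2OS cells BacMam-transduced with hERG, 2000 cells/well, compound ~10 min at 37 °C before stimulation buffer. FluxOR thallium flux fluorescence read kinetically on FDSS; decrease indicates block; AC50 from Hill fits.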

[17] = target: Glucocorticoid receptor (Homo sapiens) (UniProt P04150); test: qHTS assay for small molecule antagonists of glucocorticoid receptor signaling (AID 588533; active means well fitted inhibition curve with a large enough effect in the signal ratio, with a control signal flat, not every such curve was filed as active; inconclusive means small, poorly fitted or top-dose-only effect, or effect the other way, or a change in a side signal; the % refers to the signal ratio); conditions: HeLa MMTV-bla, GRE beta-lactamase ratio, antagonist mode, 18 h; series mostly up to 76.8 µM
Procedure, shortened: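 Antagonist-mode qHTS: compound titrations added to GRE-bla HeLa cells, then dexamethasone 2 nM final; 18 h, 37 C. CCF4 FRET fluorescence normalized to dexamethasone and DMSO; IC50 from Hill fit.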

[18] = target: Estrogen receptor (Homo sapiens) (UniProt P03372); test: qHTS assay for small molecule agonists of estrogen receptor alpha signaling (AID 588514); conditions: ER-alpha-UAS-bla HEK293, beta-lactamase ratio, 18 h, percent of full estradiol response, vehicle zero; series mostly up to 76.8 µM;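 further: 0% = vehicle only and 100% = reference agonist; nearly all actives have a fitted effect of over 70% in size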
Procedure, shortened: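 Cells were plated at 5000/well, incubated 4 hrs at 37 C, dosed with compound titration series, incubated 18 hrs at 37 C, loaded with CCF4 dye for 2 hrs at RT, then fluorescence was read.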

CCn1cc(C(=O)O)c(=O)c2ccc(C)nc21
14% and -13.8%: max response [7]
inactive: Potency [1] | outcome [2] | outcome [3] | outcome [4] | outcome [5] | outcome [6] | max response [8] -0.374% and 6.98% | activity change % (negative = inhibition) [9] 17.4% and 3.09%

CS(=O)c1ccc(-c2nc(-c3ccc(F)cc3)c(-c3ccncc3)[nH]2)cc1 (centres undefined)
inactive: outcome [10]

O=c1cc(-c2ccccc2)oc2cc(O)cc(O)c12
inactive: outcome [10] | activation [11] -10.9% | outcome [6]

O=c1c(O)c(-c2ccc(O)cc2)oc2cc(O)cc(O)c12
23%: max response [14]
inactive: outcome [10] | outcome [2] | activation [11] -2.66% and -3.79% | outcome [13] | outcome [15] | outcome [6] | activity change % (negative = inhibition) [9] 0.335% and 4.17%
-17.2% and 39.5%: max response [12]

O=C(O)c1cc(O)c2c(c1)C(=O)c1cccc(O)c1C2=O
inactive: outcome [10] | Potency [1] | activation [11] 1.5% | outcome [6] | Potency [16]

O=c1cc(-c2ccccc2)oc2cc(O)c(O)c(O)c12
inactive: outcome [10]

CC/C(=C(\c1ccccc1)c1ccc(OCCN(C)C)cc1)c1ccccc1
inactive: outcome [10] | activation [11] 5.77% and -2.85% | Potency [17]

CCCCC1C(=O)N(c2ccccc2)N(c2ccccc2)C1=O
4.5% and 6.7%: max response [14]
inactive: Potency [1] | outcome [18] | outcome [2] | activation [11] -0.201% and -2.53% | Potency [17] | outcome [3] | outcome [15] | outcome [6] | max response [8] 0.963% and -0.138% | activity change % (negative = inhibition) [9] 6.78% | Potency [16]
1.64% and -10.6%: max response [7]

CC1=C(/C=C/C(C)=C/C=C/C(C)=C/C(=O)Nc2ccc(O)cc2)C(C)(C)CCC1
active: Potency [1] 15.8 µM [inconclusive]
inactive: outcome [18] | outcome [5] | Potency [16]

CCCNC(=O)NS(=O)(=O)c1ccc(Cl)cc1
8.72%: max response [12]
-1.39% and 4.27%: max response [7]
inactive: Potency [1] | outcome [18] | activation [11] 0.922% and 6.93% | Potency [17] | outcome [13] | outcome [3] | outcome [4] | outcome [5] | outcome [15] | outcome [6] | max response [8] 15% and -16.7% | activity change % (negative = inhibition) [9] 15.7% and -17.5% | Potency [16]
2.79% and 10.5%: max response [14]
